Consider eight compounds from PubChem BioAssay (NCI).

Test in all cases: NCI-60 one-dose screen, 48 h (100 = growth as untreated, 0 = no growth, -100 = all killed)
The test system of one assay is HCT-15 colon. Particulars: 10 µM unless noted.
The subject of the next assay is HT29 colon. As to conditions: 10 µM unless noted.
For the next assay, the system named is SNB-75 CNS. As to conditions: 10 µM unless noted.
The test system of the next assay is SNB-19 CNS. Particulars: 10 µM unless noted.
A further assay deals with U251 CNS. Particulars: 10 µM unless noted.
A further assay concerns PC-3 prostate. As to conditions: 10 µM unless noted.
The subject of another assay is UACC-62 melanoma. Particulars: 10 µM unless noted.
The next assay has as its system LOX IMVI melanoma. Particulars: 10 µM unless noted.
For the next assay, the system named is SK-MEL-2 melanoma. Particulars: 10 µM unless noted.
Another assay relates to EKVX NSCLC. Particulars: 10 µM unless noted.
A further assay deals with SN12C renal. As to conditions: 10 µM unless noted.
Another assay deals with UO-31 renal. As to conditions: 10 µM unless noted.
The test system of another assay is TK-10 renal. As to conditions: 10 µM unless noted.
For a further assay, the system named is CAKI-1 renal. As to conditions: 10 µM unless noted.
Another assay deals with HL-60(TB) leukemia. Particulars: 10 µM unless noted.
In another assay the test system is CCRF-CEM leukemia. Particulars: 10 µM unless noted.
For another assay, the system named is SK-MEL-5 melanoma. Particulars: 10 µM unless noted.
The next assay relates to SK-MEL-28 melanoma. As to conditions: 10 µM unless noted.
A further assay deals with ACHN renal. As to conditions: 10 µM unless noted.
A further assay concerns A498 renal. As to conditions: 10 µM.

Compounds without any hit were thinned out: in the full panel of roughly 83,000, 20% have a hit.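 Treatment: one concentration, 48 hours, 96-well format. Scoring: percent growth, with anything below 10 considered active.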 Unmarked numbers belong to inactive results. The source made the active and inactive calls.

As for `CCC1CC(O)c2c(O)c3c(c(O)c2C1O)C(=O)c1cccc(O)c1C3=O` (centres undefined) (tested in a mixture with another compound), the growth with HCT-15 colon was -20.2% (active); in the assay on HT29 colon, -24.6% (active); with SNB-75 CNS, -93.5% (active); in the assay with SNB-19 CNS, -16.4% (active); in the assay on U251 CNS it was -12.2% (active); in the assay on PC-3 prostate, -33.4% (active). The growth was -71.7% (active) in the assay with UACC-62 melanoma; -28.1% (active) with LOX IMVI melanoma; -63% (active) with SK-MEL-2 melanoma; -4.25% (active) with EKVX NSCLC; 0.851% (active) in the assay on SN12C renal; -32.9% (active) in the assay with UO-31 renal. Moreover, the growth in the assay with TK-10 renal is -13.7% (active); in the assay on CAKI-1 renal, 0.243% (active); in the assay with HL-60(TB) leukemia it was -45.5% (active); in the assay on CCRF-CEM leukemia, -21.5% (active).
Regarding `Cc1cc(NC(=O)NCc2ccc(N3C(N)=NC(N)=NC3(C)C)cc2)ccc1S(=O)(=O)F`, the growth was 62.2% in the assay with HCT-15 colon; 11.3% with HT29 colon; 56% with SNB-75 CNS; 34.3% in the assay with SNB-19 CNS; 32.7% in the assay on U251 CNS; 21% with SK-MEL-5 melanoma. Moreover, the growth with UACC-62 melanoma is 11.6%; with LOX IMVI melanoma, 16.7%; in the assay on SK-MEL-28 melanoma, 57.4%; in the assay with SK-MEL-2 melanoma, 34.4%; in the assay with EKVX NSCLC, 53.5%; with SN12C renal it was 33.6%. In addition, the growth was 80.1% in the assay with UO-31 renal; 45.7% in the assay with TK-10 renal; 89.2% in the assay with ACHN renal; 77.7% with A498 renal; 55.4% in the assay with CCRF-CEM leukemia.
Turning to `O=C(CC1(O)C(=O)Nc2ccc(Cl)cc21)c1ccc(C(=O)NCC2CCC3(CC2)OOC2(CCCCC2)OO3)cc1` (centres undefined), the growth was 49.1% in the assay with HCT-15 colon; 15.1% with HT29 colon; -3.77% (active) in the assay with SNB-75 CNS; 30.3% in the assay with SNB-19 CNS; -54.2% (active) in the assay with U251 CNS; -34.2% (active) with PC-3 prostate. Further, the growth in the assay on UACC-62 melanoma was 50.7%; with LOX IMVI melanoma, 32.3%; in the assay on SK-MEL-28 melanoma, 69.2%; in the assay with EKVX NSCLC, -64.2% (active); in the assay with SN12C renal it was 28.2%; with UO-31 renal it was -81.1% (active). In addition, the growth with TK-10 renal was -52.7% (active); in the assay on ACHN renal it was -87.3% (active); in the assay with CAKI-1 renal, -85.9% (active); with A498 renal it was 26.9%; with HL-60(TB) leukemia, -62% (active); in the assay with CCRF-CEM leukemia, -41.3% (active).
As to `COc1ccc(O)c(CNC(=O)CN2CCCC2=O)c1`, the growth was 103% in the assay with HCT-15 colon; 104% in the assay with HT29 colon; 81.3% in the assay on SNB-75 CNS; 103% in the assay on SNB-19 CNS; 103% with U251 CNS; 107% in the assay with SK-MEL-5 melanoma. The growth in the assay on UACC-62 melanoma was 96.6%; with LOX IMVI melanoma, 99.4%; in the assay on SK-MEL-28 melanoma, 99.4%; in the assay on SK-MEL-2 melanoma, 103%; in the assay with EKVX NSCLC it was 100%; with SN12C renal it was 97.6%. The growth in the assay on UO-31 renal is 98.7%; with TK-10 renal, 105%; in the assay on ACHN renal, 99.7%; in the assay with CAKI-1 renal it was 97.4%; in the assay with A498 renal, 93.6%; with HL-60(TB) leukemia, 142%. In the assay on CCRF-CEM leukemia, the growth is 26.4%.
Regarding `C[C@]12CC[C@H]3[C@@H](C[C@@H]4SC(Nc5ccccc5)=N[C@@]45CC(O)CC[C@]35C)[C@@H]1CCC2O` (some centres undefined), the growth was -30.2% (active) in the assay with HCT-15 colon; -38.5% (active) in the assay on HT29 colon; -5.43% (active) in the assay on SNB-75 CNS; 26.5% with SNB-19 CNS; -30.1% (active) in the assay with U251 CNS; 34.5% in the assay with SK-MEL-5 melanoma. Also, the growth in the assay on UACC-62 melanoma was 39.8%; with LOX IMVI melanoma it was -81.5% (active); in the assay on SK-MEL-28 melanoma, 27.3%; in the assay with SK-MEL-2 melanoma, 51.7%; in the assay on EKVX NSCLC, 73.2%; in the assay with SN12C renal, 10.1%. In addition, the growth is 26.1% with UO-31 renal; 65% in the assay with TK-10 renal; 36.8% with ACHN renal; 49% in the assay with CAKI-1 renal; 15.7% in the assay with HL-60(TB) leukemia; 0.738% (active) in the assay on CCRF-CEM leukemia.
Regarding `CCn1c2ccccc2c2cc(C(=O)c3cccc4c3CCCN4)ccc21`, the growth was 104% in the assay on HCT-15 colon; 113% in the assay on HT29 colon; 91.6% in the assay with SNB-75 CNS; 97.6% with SNB-19 CNS; 106% with U251 CNS; 108% in the assay with PC-3 prostate. Further, the growth in the assay on UACC-62 melanoma was 92.2%; with LOX IMVI melanoma it was 94.4%; in the assay on SK-MEL-28 melanoma, 103%; in the assay on SK-MEL-2 melanoma, 99.5%; in the assay on EKVX NSCLC, 99.3%; in the assay with SN12C renal, 93.7%. Also, the growth is 94.1% with UO-31 renal; 107% in the assay on TK-10 renal; 102% with ACHN renal; 99.3% with CAKI-1 renal; 112% with A498 renal; 110% in the assay with HL-60(TB) leukemia. Also, the growth with CCRF-CEM leukemia was 120%.
With `CN1C(=O)C(=Cc2cn(Cc3ccccc3)c3ccccc23)C(=O)N(C)C1=O`, the growth is 93% in the assay with HCT-15 colon; 89.5% in the assay on HT29 colon; 60.1% in the assay with SNB-75 CNS; 90% in the assay with SNB-19 CNS; 82.8% with U251 CNS; 63.4% in the assay with SK-MEL-5 melanoma. The growth was 34% with UACC-62 melanoma; 82.6% in the assay on LOX IMVI melanoma; 99.3% with SK-MEL-28 melanoma; 81.5% in the assay on SK-MEL-2 melanoma; 82.1% in the assay with EKVX NSCLC; 103% in the assay on SN12C renal. The growth is 54.3% in the assay on UO-31 renal; 4.63% (active) in the assay on TK-10 renal; 84.5% in the assay with ACHN renal; 60.4% with CAKI-1 renal; -83.1% (active) with A498 renal; 64.4% with HL-60(TB) leukemia.
`COc1ccc(N(CC(=O)NCCC[Te]c2ccccc2)C(=O)CNC(=O)OC(C)(C)C)cc1`: the growth in the assay on HCT-15 colon is 11.3%; with HT29 colon, -36.8% (active); in the assay with SNB-75 CNS it was 57.9%; in the assay with SNB-19 CNS, 33%; in the assay on U251 CNS, 12.4%; in the assay with SK-MEL-5 melanoma it was 41.4%. Also, the growth in the assay on UACC-62 melanoma is 89.2%; in the assay on LOX IMVI melanoma, 17.6%; with SK-MEL-28 melanoma it was 105%; in the assay on SK-MEL-2 melanoma, 80%; in the assay with EKVX NSCLC, -5.01% (active); in the assay with SN12C renal, 18.7%. For the same compound, the growth was -3.8% (active) with UO-31 renal; 76.1% with TK-10 renal; 83.9% with ACHN renal; 70.4% with CAKI-1 renal; -16% (active) in the assay on A498 renal; 3.6% (active) in the assay with HL-60(TB) leukemia. In addition, the growth with CCRF-CEM leukemia is 14%.
